Molecules are shown by their SMILES. Activity calls are given as the source filed them.

Experiment [1] relates to Plasmodium falciparum Sir2 (PF13_0152, Sir2A). In words: Plasmodium falciparum Sir2A binding compounds – biochemical, small-molecule microarray, 635 nm fluorescence, primary screen (AID 1098).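 Also: score merges spot fluorescence intensity with its signal-to-noise ratio.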 The conditions noted are these: fluorescence 635 nm, higher = more signal.
Experiment [2] is described as follows: probe aDKK1 binding to arrayed compounds – biochemical, biotinylated probe, 635/667 nm fluorescence, primary screen (AID 1099).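 Also: score merges 667nm spot fluorescence with signal to noise across triplicate slides.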 The conditions noted are these: small-molecule microarray, higher = more signal.
Experiment [3] can be described thus: probe aCHRDL2 binding to arrayed compounds – biochemical, biotinylated probe, 635/667 nm fluorescence, primary screen (AID 1100). The conditions noted are these: small-molecule microarray, higher = more signal.
Experiment [4] in a line: change in splice reporter luminescence, either direction, cell-based, HEK293, spliceosome inhibition project, primary screen (AID 1101).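 Also: HEK293 cells carrying a splicing-competent luciferase reporter gene; test concentration not given here.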 The conditions noted are these: HEK293 splicing luciferase reporter, 24 h, higher = more signal, called active from +8 up or from −8 down.
The target of experiment [5] is Fibroblast growth factor 10 (Homo sapiens) (UniProt O15520). Nature of the experiment: compounds binding fibroblast growth factor 10 – biochemical, small-molecule microarray, 635 nm fluorescence, primary screen (AID 1102). The conditions noted are these: FGF10 binding, fluorescence 635 nm, higher = more signal.
Chain of Fibroblast growth factor 10 (Homo sapiens) (O15520 whole entry, looked up): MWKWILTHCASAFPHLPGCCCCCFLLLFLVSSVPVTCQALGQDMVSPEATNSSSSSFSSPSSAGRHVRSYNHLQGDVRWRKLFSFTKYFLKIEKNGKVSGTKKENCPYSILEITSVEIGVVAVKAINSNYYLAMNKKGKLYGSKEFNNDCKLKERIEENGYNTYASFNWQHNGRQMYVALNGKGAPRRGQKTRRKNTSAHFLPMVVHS
For experiment [6], the system named is glycogen synthase kinase-3 (GSK3A per assay name; protocol says GSK3B). Nature of the experiment: compounds binding glycogen synthase kinase-3 – biochemical, small-molecule microarray, 635 nm fluorescence, GSK3A, primary screen (AID 1103). Also: the record names both GSK3A and GSK3B. The conditions noted are these: fluorescence 635 nm, higher = more signal.
Experiment [7] addresses Epidermal growth factor receptor (Homo sapiens) (UniProt P00533). Nature of the experiment: compounds binding epidermal growth factor receptor – biochemical, small-molecule microarray, 635 nm fluorescence, primary screen (AID 1104).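 Also: score merges 667 nm emission intensity with spot signal to noise over triplicate slides.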 The conditions noted are these: EGFR binding, higher = more signal.
Experiment [8] has as its target Follistatin-related protein 3 (Homo sapiens) (UniProt O95633). In words: compounds binding follistatin-related protein 3 – biochemical, small-molecule microarray, 635 nm fluorescence, primary screen (AID 1105).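 Also: score merges emission near 667 nm and signal to noise per printed spot across three slides.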 The conditions noted are these: FSTL3 binding, higher = more signal.
Experiment [9] deals with Dickkopf-related protein 1 (Homo sapiens) (UniProt O94907). In words: small molecules binding DKK1 protein – biochemical, small-molecule microarray, 635 nm fluorescence scan, primary screen (AID 1106).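 Also: score merges emission near 667 nm with signal to noise over three replicate slides.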 The conditions noted are these: higher = more signal.
Chain of Dickkopf-related protein 1 (Homo sapiens) (O94907 whole entry, looked up): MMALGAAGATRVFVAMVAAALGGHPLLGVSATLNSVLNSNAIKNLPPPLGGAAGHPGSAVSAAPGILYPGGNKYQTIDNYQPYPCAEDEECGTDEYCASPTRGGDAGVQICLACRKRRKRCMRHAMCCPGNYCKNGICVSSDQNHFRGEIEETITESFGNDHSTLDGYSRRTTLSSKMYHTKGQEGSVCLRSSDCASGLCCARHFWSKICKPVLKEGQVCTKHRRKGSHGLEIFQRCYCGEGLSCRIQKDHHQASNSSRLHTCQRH
For experiment [10], the system named is Inhibin beta A chain (activin A). Nature of the experiment: small molecules binding activin A – biochemical, small-molecule microarray, 635 nm fluorescence scan, primary screen (AID 1107).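 Also: mouse activin A protein probed at 4.33 µg/mL on printed slides; score merges bound-protein fluorescence near 667 nm with spot signal-to-noise.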 The conditions noted are these: INHBA, higher = more signal.
For experiment [11], the system named is Human papillomavirus type 1a protein E7 (residues 44-93). Nature of the experiment: small molecules binding HPV E7 44-93 – biochemical, small-molecule microarray, residues 44-93, 635 nm fluorescence, primary screen (AID 1108).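 Also: E7 fragment applied at 1 µg/mL in TBST for 1 h at 4 C; score combines spot fluorescence with its signal to noise ratio.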 The conditions noted are these: fluorescence 635 nm, higher = more signal.
Experiment [12] in a line: hepatitis C replication reporter changes, two-sided – Huh7 cells, luciferase reporter, HCV replication inhibitor project, primary screen (AID 1109).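 Also: huh7 hepatoma cells harbouring a luciferase neomycin HCV replicon reporter; luciferase luminescence as measure of HCV replicon replication; test concentration not given here.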 The conditions noted are these: Huh7 HCV replicon luciferase reporter, 48 h; higher = more signal.
Experiment [13] deals with Left-right determination factor 2 (Homo sapiens) (UniProt O00292). In words: small molecules binding LEFTY2 protein – biochemical, small-molecule microarray, 635 nm fluorescence scan, primary screen (AID 1110). The conditions noted are these: higher = more signal.
Chain of Left-right determination factor 2 (Homo sapiens) (O00292 whole entry, looked up): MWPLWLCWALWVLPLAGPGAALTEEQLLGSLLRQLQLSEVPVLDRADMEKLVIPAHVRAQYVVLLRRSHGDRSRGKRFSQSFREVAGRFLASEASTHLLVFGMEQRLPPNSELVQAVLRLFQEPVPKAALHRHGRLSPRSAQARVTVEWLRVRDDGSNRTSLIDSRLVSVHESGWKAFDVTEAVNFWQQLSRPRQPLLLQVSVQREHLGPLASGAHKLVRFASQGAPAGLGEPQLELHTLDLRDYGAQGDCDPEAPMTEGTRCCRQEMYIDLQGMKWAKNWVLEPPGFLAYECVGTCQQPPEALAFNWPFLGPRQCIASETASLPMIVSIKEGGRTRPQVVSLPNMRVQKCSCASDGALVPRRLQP
For experiment [14], the target named is Calmodulin-1 (Homo sapiens) (UniProt P0DP23). Nature of the experiment: small molecules binding calmodulin-1 with EGTA – biochemical, small-molecule microarray, Cy5-labelled CALM1, profiling panel (AID 1111).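 Also: labelled calmodulin applied in Tris saline Tween buffer holding calcium plus EGTA and DTT.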 The conditions noted are these: Cy5-CALM1 binding fluorescence, higher = more signal.
Experiment [15] has the same target. Nature of the experiment: small molecules binding Ca-loaded calmodulin-1 – biochemical, small-molecule microarray, Cy5-labelled CALM1, plus calcium, artefact control for SMM control-protein annotation, profiling panel (AID 1112).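 Also: score merges spot fluorescence with signal to noise from triplicate slides.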 The conditions noted are these: Cy5-CALM1 binding fluorescence, higher = more signal.
The nature of experiment [16]: probe aWnt5a binding to arrayed compounds – biochemical, biotinylated probe, 635/667 nm fluorescence, primary screen (AID 1113).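 Also: score merges 667 nm fluorescence intensity with signal-to-noise per printed feature.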 The conditions noted are these: small-molecule microarray, higher = more signal.
Experiment [17] can be described thus: probe aShh binding to arrayed compounds – biochemical, biotinylated probe, 635/667 nm fluorescence, primary screen (AID 1114).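 Also: probe is biotin-labelled aShh protein from a stem cell growth factor screen; measures binding of labelled protein to compounds printed on the slide; score merges feature fluorescence at 667 nm with signal-to-noise.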 The conditions noted are these: small-molecule microarray, higher = more signal.
Experiment [18] in a line: probe aNog binding to arrayed compounds – biochemical, biotinylated probe, 635/667 nm fluorescence, primary screen (AID 1115).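 Also: probe is biotinylated aNog protein used at 0.15 µg/mL for 1 h at 4 C; z-score combines 667 nm fluorescence of each spot with its signal to noise.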 The conditions noted are these: small-molecule microarray, higher = more signal.
In experiment [19] the target is Torsin-1A-interacting protein 1 (Homo sapiens) (UniProt Q5JTV8). In words: compound microarray binding of lysate hLAP1 – cell lysate, small-molecule microarray, COS7 lysate, 635/667 nm fluorescence, primary screen (AID 1116). The conditions noted are these: 635 nm fluorescence, higher = more signal.
Chain of Torsin-1A-interacting protein 1 (Homo sapiens) (Q5JTV8 whole entry, looked up): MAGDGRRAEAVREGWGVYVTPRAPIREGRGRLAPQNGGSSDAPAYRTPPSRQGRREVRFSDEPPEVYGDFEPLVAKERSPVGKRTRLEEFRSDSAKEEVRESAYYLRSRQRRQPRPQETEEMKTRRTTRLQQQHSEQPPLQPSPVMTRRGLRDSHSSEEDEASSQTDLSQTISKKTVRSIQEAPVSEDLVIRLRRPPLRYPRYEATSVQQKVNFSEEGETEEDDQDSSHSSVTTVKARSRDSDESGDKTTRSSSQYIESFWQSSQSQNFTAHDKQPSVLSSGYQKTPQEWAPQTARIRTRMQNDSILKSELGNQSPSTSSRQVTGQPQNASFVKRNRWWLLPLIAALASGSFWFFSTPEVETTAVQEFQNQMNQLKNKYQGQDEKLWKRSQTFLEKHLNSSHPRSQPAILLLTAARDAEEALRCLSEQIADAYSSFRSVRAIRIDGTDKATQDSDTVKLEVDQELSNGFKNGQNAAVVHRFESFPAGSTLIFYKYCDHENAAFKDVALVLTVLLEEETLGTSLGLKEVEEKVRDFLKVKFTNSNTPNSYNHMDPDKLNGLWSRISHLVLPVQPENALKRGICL
The target of experiment [20] is Alpha-bungarotoxin (Bungarus multicinctus) (UniProt P60615). Nature of the experiment: compounds binding labelled alpha-BTX control protein – biochemical, small-molecule microarray, Alexa647 label, 635/667 nm fluorescence, artefact control for SMM control protein annotation, profiling panel (AID 1117). The conditions noted are these: alpha-BTX-A647 binding fluorescence, higher = more signal.
Chain of Alpha-bungarotoxin (Bungarus multicinctus) (P60615 whole entry, looked up): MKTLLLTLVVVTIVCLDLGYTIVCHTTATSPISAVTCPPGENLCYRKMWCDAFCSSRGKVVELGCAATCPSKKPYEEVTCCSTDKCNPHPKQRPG

Chain of Follistatin-related protein 3 (Homo sapiens) (O95633 whole entry, looked up): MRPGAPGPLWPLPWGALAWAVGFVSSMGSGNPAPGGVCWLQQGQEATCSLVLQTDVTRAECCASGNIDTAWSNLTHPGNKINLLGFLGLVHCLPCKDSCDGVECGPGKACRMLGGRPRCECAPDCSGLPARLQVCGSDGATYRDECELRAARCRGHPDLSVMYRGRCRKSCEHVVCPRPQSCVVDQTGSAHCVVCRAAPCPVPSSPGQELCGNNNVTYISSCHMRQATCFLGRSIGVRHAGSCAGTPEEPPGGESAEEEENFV
Chain of Epidermal growth factor receptor (Homo sapiens) (P00533 whole entry, looked up): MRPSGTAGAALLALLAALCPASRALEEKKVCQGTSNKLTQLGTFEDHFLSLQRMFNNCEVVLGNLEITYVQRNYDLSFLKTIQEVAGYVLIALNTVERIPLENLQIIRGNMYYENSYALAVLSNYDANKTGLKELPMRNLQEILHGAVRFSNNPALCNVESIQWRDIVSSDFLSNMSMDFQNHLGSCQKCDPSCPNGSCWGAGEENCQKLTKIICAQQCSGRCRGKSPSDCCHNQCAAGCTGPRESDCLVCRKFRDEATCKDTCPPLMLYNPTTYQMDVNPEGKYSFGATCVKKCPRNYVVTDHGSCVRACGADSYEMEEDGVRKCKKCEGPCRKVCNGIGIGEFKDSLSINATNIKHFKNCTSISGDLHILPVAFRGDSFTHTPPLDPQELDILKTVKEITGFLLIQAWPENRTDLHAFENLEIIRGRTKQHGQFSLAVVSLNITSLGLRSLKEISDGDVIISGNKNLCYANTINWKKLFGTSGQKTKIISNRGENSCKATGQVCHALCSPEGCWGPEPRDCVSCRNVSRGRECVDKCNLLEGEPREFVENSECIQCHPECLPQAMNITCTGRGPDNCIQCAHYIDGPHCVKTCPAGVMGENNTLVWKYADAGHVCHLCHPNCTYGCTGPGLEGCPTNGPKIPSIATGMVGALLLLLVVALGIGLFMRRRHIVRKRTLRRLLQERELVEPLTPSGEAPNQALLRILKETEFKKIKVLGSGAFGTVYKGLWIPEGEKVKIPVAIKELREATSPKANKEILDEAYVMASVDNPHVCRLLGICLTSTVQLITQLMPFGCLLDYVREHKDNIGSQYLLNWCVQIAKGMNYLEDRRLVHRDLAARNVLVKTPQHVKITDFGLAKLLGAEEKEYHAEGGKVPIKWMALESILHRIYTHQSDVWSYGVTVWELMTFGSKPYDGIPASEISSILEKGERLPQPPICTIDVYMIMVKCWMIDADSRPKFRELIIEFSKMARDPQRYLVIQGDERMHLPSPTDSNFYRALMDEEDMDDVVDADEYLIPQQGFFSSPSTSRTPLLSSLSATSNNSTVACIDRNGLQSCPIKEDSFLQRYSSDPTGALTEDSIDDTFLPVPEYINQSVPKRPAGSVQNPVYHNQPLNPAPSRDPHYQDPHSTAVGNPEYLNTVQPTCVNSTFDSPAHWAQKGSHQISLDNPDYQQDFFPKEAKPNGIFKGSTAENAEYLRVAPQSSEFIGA

`O=C1O[C@H](c2ccccc2)[C@H](c2ccccc2)N2[C@H]1[C@@H](C(=O)N1CCCCCCC1)[C@]1(C(=O)Nc3ccc(C#CC4(O)CCCCCC4)cc31)[C@H]2c1ccccc1OCCO`: the composite z-score is 2.09 in experiment [1]; 3.17 in experiment [2]; 1.7 in [3]; 1.56 in experiment [5]; 1.48 in experiment [6]; 1.96 in [7]. In addition, the composite z-score in experiment [8] is 1.77; in experiment [9], 2.77; in experiment [10] it was 1.69; in [11], 1.59; in experiment [13], 1.78; in [14] it was 3.09. For the same compound, the composite z-score in experiment [15] turned out to be 1.81; in experiment [16] it was 1.53; in experiment [17] it was 1.92; in [18], 3.25; in [19], 5.71; in experiment [20], 4.23. In addition, the z-score in experiment [4] is -0.0867 (inactive); in experiment [12] it was -1.88.
Take `Cc1ccccc1C(O)C1C=CC2C(=O)N(c3ccccc3)C(=O)C2N1Nc1ccc([N+](=O)[O-])cc1` (stereo not given): the composite z-score was 1.3 in experiment [1]; 0.25 in experiment [2]; 0.793 in experiment [3]; 0.597 in experiment [5]; 1.29 in [6]; 0.217 in experiment [7]. In addition, the composite z-score in [8] amounted to 1.19; in experiment [9], 0.0125; in [10], 0.816; in experiment [11] it was 1.42; in experiment [13], 0.174; in experiment [14], 1.05. For the same compound, the composite z-score was 0.656 in [15]; -0.012 in experiment [16]; 0.0684 in [17]; 1.63 in experiment [18]; 2.03 in [19]; 0.625 in [20]. The figures for the z-score in experiment [4] and in experiment [12] were -0.0433 (inactive) and -0.598, respectively.
As to `[N-]=[N+]=Nc1ccccc1C[C@]1(C(=O)NCc2ccccc2)COC(c2ccc(OCCCO)cc2)=N1`, the composite z-score was 1.26 in experiment [1]; 0.187 in [2]; 0.869 in experiment [3]; 1.16 in experiment [5]; 1.23 in [6]; -0.404 in experiment [7]. For the same compound, the composite z-score in experiment [8] was 1.01; in experiment [9], -0.537; in experiment [10], 0.386; in experiment [11], 1.4; in [13] it was -0.576; in experiment [14], 0.575. For the same compound, the composite z-score in experiment [15] was 0.154; in experiment [16] it was 0.0004; in experiment [17] it was -0.167; in experiment [18] it was 0.919; in experiment [19] it was 1.42; in experiment [20], 1.04. Further, the z-score in experiment [4] is 0.439 (inactive); in [12] it was -3.22.
In the case of `COCCOC(=O)N1C(=O)[C@@]2(c3cc(C#CCC(C(=O)OC)C(=O)OC)ccc31)[C@H](c1ccc(OCCO)cc1)N1[C@H](c3ccccc3)[C@H](c3ccccc3)OC(=O)[C@H]1[C@@H]2C(=O)Nc1nc2ccccc2s1`, the composite z-score in experiment [1] is 1.02; in experiment [2] it was 0.0317; in experiment [3] it was -0.108; in experiment [5], 0.84; in experiment [6], 1.06; in experiment [7], 0.292. The composite z-score came to 1.08 in [8]; 0.279 in experiment [9]; 0.495 in [10]; 1.16 in [11]; 0.423 in [13]; 1.05 in experiment [14]. For the same compound, the composite z-score in experiment [15] was -0.0309; in experiment [16] it was -0.0202; in experiment [17] it was -0.0793; in experiment [18] it was -0.114; in experiment [19] it was 0.743; in experiment [20], 1.06. The z-score was 0.907 (inactive) in experiment [4] and -2.06 in experiment [12].
For the compound `CN1C=C(C(=O)OCCS(C)(=O)=O)C(C(=O)OCCS(C)(=O)=O)=CC(c2ccc(CO)cc2)=CC1c1cccs1` (stereo not given), the composite z-score came to 0.76 in experiment [1]; 0.162 in experiment [2]; 0.102 in experiment [3]; 0.588 in experiment [5]; 0.499 in [6]; 0.294 in experiment [7]. Also, the composite z-score in [8] was 0.226; in experiment [9], -0.0496; in experiment [10], 1.47; in experiment [11], 0.229; in experiment [13] it was 0.0843; in experiment [14] it was -0.165. Moreover, the composite z-score in experiment [15] was -0.388; in experiment [16], -0.0405; in experiment [17], 0.0062; in experiment [18], 0.304; in experiment [19], 1.46; in experiment [20] it was 0.821. Besides, the z-score is 0.497 (inactive) in experiment [4] and 0.19 in experiment [12].

The values are drawn from PubChem BioAssay.
